Screening results from PubChem BioAssay.
HPGD inh: inhibitors of human 15-hydroxyprostaglandin dehydrogenase (HPGD). purified HPGD, NADH fluorescence kinetic, PGE2 substrate. Potency, µM, inactives show top-dose activity change, negative = inhibition, actives largely listed as inhibitors. P15428. AID 894. 4.3% of 150,000 active; also: % is scaled to controls: 0 for no effect and ±100 for the full control effect
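20 nM HPGD preincubated 15 min at room temperature with compound in 50 mM Tris-HCl pH 8, 0.01% Tween 20. Started with 1 mM NAD+ and 30 uM prostaglandin E2; NADH fluorescence (360/450 nm) read 5 times over 30-s intervals, last minus first.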
HttQ103 aggreg: mutant huntingtin aggregation inhibition; Potency, µM (series often up to 46.1 µM), for inactives: top-dose activity change, negative = inhibition, most hits filed as inhibitors; PC12 HttQ103-GFP aggregates, Acumen cytometry, 40 h; 1.1% of 220,000 active; AID 1688; active = well fitted curve in the direction sought with a large enough effect; inconclusive = small, poorly fitted or top-dose-only effect, or another doubt; inactive = no such curve, though single readings can be large; an effect the other way counts as inactive or inconclusive; also: % is scaled to controls: 0 for no effect and ±100 for the full control effect; nearly all actives have a fitted effect of over 60% in size
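Aggregate formation scored by laser-scanning cytometer (488 excitation, 500–530 emission) in lysed PC12 cells expressing Q103-GFP after 100 nM tebufenozide induction; library tested in dose series, with ATPLite reagent added in the multiplex.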
ALDH1A1 inh: ALDH1A1 (human) enzyme inhibition | P00352 | Purified ALDH1A1, NADH fluorescence, propionaldehyde substrate | Potency, µM (series often up to 75.3 µM), for the others: at the highest dose activity, negative = inhibition, actives largely listed as inhibitors | 7.3% of 220,000 active;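 also: plate controls were no enzyme wells and a reference inhibitor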
Target sequence (P00352 whole entry, looked up): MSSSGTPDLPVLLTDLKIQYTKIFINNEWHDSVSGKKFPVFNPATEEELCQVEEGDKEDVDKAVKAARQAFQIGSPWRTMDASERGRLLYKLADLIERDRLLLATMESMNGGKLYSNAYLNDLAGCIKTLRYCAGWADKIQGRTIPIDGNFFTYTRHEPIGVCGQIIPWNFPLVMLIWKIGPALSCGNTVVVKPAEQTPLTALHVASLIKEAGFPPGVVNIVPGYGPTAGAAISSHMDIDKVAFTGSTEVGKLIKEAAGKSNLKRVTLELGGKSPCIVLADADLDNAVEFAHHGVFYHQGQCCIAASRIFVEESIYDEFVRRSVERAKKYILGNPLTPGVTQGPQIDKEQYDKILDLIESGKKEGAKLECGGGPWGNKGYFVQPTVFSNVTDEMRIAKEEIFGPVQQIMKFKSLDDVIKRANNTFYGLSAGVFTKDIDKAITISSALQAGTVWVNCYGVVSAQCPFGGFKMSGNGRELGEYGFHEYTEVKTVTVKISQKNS
HTT cytoprotect: cytoprotection in Huntington HTT-Q103 PC12 cell model | PC12 HTT-Q103 induced, cytoprotection, ATP luminescence, 40 h | Potency, µM (doses to about 56.4 µM), inactives show cytoprotection (ATP increase), most hits filed as activators | 0.14% of 230,000 active | AID 1471; active = well fitted curve in the direction sought with a large enough effect; inconclusive = small, poorly fitted or top-dose-only effect, or another doubt; inactive = no such curve, though single readings can be large; an effect the other way counts as inactive or inconclusive; also: % of control where 0% means no effect; nearly all actives have a fitted effect of over 45% in size
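Quantitative HTS on tebufenozide-induced (100 nM) PC12 cells expressing HTTQ103 exon 1–GFP; compounds tested as a concentration series; survival measured via cellular ATP.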
KDM4E inh: inhibitors of human JMJD2E histone demethylase; JMJD2E catalytic domain, FDH-coupled NADH fluorescence (FDH is formaldehyde dehydrogenase); Potency, µM (titrated, usually from 57.1 µM), for inactives: top-dose activity change, negative = inhibition, usual class: inhibitors; 1.6% of 230,000 active; B2RXH2; AID 2147;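 also: 0% = wells with enzyme and -100% = buffer wells without enzyme; nearly all actives have a fitted effect of over 50% in size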
Target sequence (B2RXH2 1-337 limits assumed): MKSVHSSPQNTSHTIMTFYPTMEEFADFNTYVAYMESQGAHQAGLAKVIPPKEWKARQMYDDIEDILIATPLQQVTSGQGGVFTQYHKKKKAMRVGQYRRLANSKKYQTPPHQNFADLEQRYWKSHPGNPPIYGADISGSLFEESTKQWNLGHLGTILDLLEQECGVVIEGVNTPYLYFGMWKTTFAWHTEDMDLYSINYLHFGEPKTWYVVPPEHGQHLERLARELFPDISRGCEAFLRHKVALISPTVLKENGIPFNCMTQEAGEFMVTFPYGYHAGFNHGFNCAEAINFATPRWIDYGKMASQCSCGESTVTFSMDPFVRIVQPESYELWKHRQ
Lamin A splicing: LMNA splicing modulation. HeLa LMNA splicing GFP/RFP minigene ratio, 48 h. Potency, µM (titrated, usually from 46.1 µM), without a hit: at the highest dose ratio change, negative = inhibition, usual class: inhibitors. 0.01% of 200,000 active; active = well fitted inhibition curve with a large enough effect in the signal ratio, with a control signal flat, not every such curve was filed as active; inconclusive = small, poorly fitted or top-dose-only effect, or effect the other way, or a change in a side signal; the % refers to the signal ratio; also: % is scaled to controls: 0 for no effect and ±100 for the full control effect
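S3 HeLa stable clones carrying a lamin A-EGFP splicing minigene plus DsRed2 were seeded at 600 cells/well in Opti-MEM with 2% FBS, pin-dosed and incubated 48 h at 37°C. Acumen cytometry (488 nm) gave the GFP/RFP total-intensity ratio.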
An asterisk follows results filed as active; ? = inconclusive; . = not tested or not shown; ! = not active in a repeat; [ ] = another dose, or the depositor's remark. In the library only some 9.2% were active in any assay of this set; here they are far more common. Unless noted, calls follow the shape of the dose curve; as a rule, active = well fitted inhibition curve with a large enough effect (not every such curve was filed as active); inconclusive = small, poorly fitted or top-dose-only effect, or another doubt; inactive = no such curve, though single readings can be large or run the other way. Potency is read from the fitted curve at half-maximal effect.

SMILES | HPGD inh | HttQ103 aggreg | ALDH1A1 inh | HTT cytoprotect | KDM4E inh | Lamin A splicing
CCNC(=S)N1CCN(S(=O)(=O)c2cccc(C(F)(F)F)c2)CC1 | -13.3% | 16.2% | 3.6% | -0.8%[10 µM] | -0.1% | -8.9%
COc1cccc(/C=N/NC(=O)c2ccccc2N(Cc2ccccc2)S(=O)(=O)c2ccccc2)c1OC | -23.3% | 18.1% | ? | -29.0% | ? | 3.5%
COC(=O)C(N)Cc1ccc(Cl)cc1 (stereo not given) | -13.8% | . | 13.5% | . | 9.8% | ?
CC(=O)[C@@]1(O)CC[C@@H]2[C@@H]3CCC4=CC(=O)CC[C@@]4(C)[C@H]3CC[C@]21C | . | . | . | -1.1%[1.9 µM] | . | .
Cc1ccccc1-c1nc(NCCN2CCOCC2)c2ccccc2n1 | -14.8% | . | 6.5% | -16.0% | -21.2% | 8.9%
O=C(NCc1ccc2c(c1)OCO2)C1CCN(S(=O)(=O)c2ccc(Br)s2)CC1 | -13.3% | -14.9% | ? | 3.0%[10 µM] | 0.0% | -4.6%
Cc1ccc(NC(=S)N/N=C/c2ccc([N+](=O)[O-])s2)cc1 | ? | 9.1% | 11.2µM* | . | 0.1% | ?
CCC1(c2ccccc2)C(=O)NCNC1=O | -6.9% | -8.8% | 4.6% | 1.41µM*! | -0.9% | ?
CC(C)(C)c1cc(NC(=O)COC(=O)c2ccc3c(=O)n4c(nc3c2)CCC4)n(-c2ccccc2)n1 | -23.1% | 5.2% | 3.98µM* | -9.4% | -10.5% | -9.3%
CCn1c(O)c(N=NC2=NC(=O)CS2)c2ccccc21 | -20.5% | 7.6% | 11.2µM* | 0.9% | -4.1% | 7.2%[0.0737 µM]
Cc1cc(C)c2c(c1)c(C)cc1nnc(SCc3ccccc3C#N)n12 | . | . | . | . | . | -6.2%[46 µM]
CC(=O)Nc1ccc(C)c(NS(=O)(=O)c2cccc(C(F)(F)F)c2)c1 | . | -0.3%[9.22 µM] | 5.5% | -2.2%[10 µM] | 2.2% | 4.4%[46 µM]
CCOC(=O)C(Cc1ccc(OC)c([N+](=O)[O-])c1)NC(=O)CCC(=O)Nc1ccc(C)cc1 (stereo not given) | . | -26.3%[9.22 µM] | 14.1µM* | -4.1%[10 µM] | -4.9% | 2.3%[46 µM]
Cc1nc(C)c(C(=O)NCc2ccccc2Cl)o1 | 25.1µM* | ? | 22.4µM* | -11.5% | 4.0% | ?
CCOC(=O)c1cc(C#N)c(N2CCN(c3ccc(OC)cc3)CC2)[nH]c1=O | . | 9.7% | -9.9% | -19.1% | -4.2% | 1.5%[9.22 µM]
CCOC(=O)C(C)CC(C)C(=O)N1CCOCCOCCN(C(=O)C(C)CC(C)C(=O)OCC)CCOCC1 (stereo not given) | -3.6% | 6.8% | -5.2% | 10.0% | 1.2% | 1.5%
C=CCn1c(SCC(=O)NC2CCCC2)nc2scc(-c3ccco3)c2c1=O | ? | ? | 7.94µM* | -8.2%[10 µM] | ? | 14.5%
Clc1ccc(OCCCCSc2ncccn2)cc1 | -25.4% | -18.9% | -7.0% | -31.1% | 2.1% | 21.7%
COC(=O)[C@](C)(N)Cc1ccc(O)cc1 | . | . | . | -8.5%[1.9 µM] | . | .
CC(=O)Nc1cccc(NC(=O)CSc2nc(C)c(C)c(C)c2C#N)c1 | ? | -1.7% | 10µM* | 1.4% | 1.0% | -12.8%
Cc1ccc(N(CCCCN2C(=O)c3ccccc3C2=O)C(=O)c2cccs2)cc1 | -2.4% | -30.4% | ? | -2.8% | 1.0% | ?
COn1c2c(c3c4nonc4ccc31)CCCC2 | ? | ? | ? | 3.9% | ? | 10.0%
O=C(Nc1cccc(-n2cnnn2)c1)c1ccco1 | -23.8% | 7.5% | 39.8µM* | 9.9%[10 µM] | ? | 4.7%
CC1=C(C#N)C(c2cccnc2)C2=C(N1)c1ccccc1C2=O (stereo not given) | . | ? | -1.3% | -15.3% | ? | -2.4%[46 µM]
CCc1ccc(CN2CCN(C(=O)c3cccc(OC)c3OC)CC2)cc1 | -11.0% | 7.94µM* | ? | 4.6%[10 µM] | -9.6% | ?
SMILES | HPGD inh | HttQ103 aggreg | ALDH1A1 inh | HTT cytoprotect | KDM4E inh | Lamin A splicing
CCCC1(C(=O)OC)C=C2C(=C(C(C)C)C(=O)C2C)CN1 (stereo not given) | -8.1% | . | ? | 6.8% | ? | .
c1ccc2c(c1)OCC(c1nnc3sc(-c4ccc5c(c4)OCO5)nn13)O2 (stereo not given) | ? | -11.8% | ? | -31.8% | ? | ?
C[n+]1ccccc1/C=N\O | -0.7% | 5.4%[20.6 µM] | -9.3%[20.9 µM] | ? | -3.2%[25.5 µM] | ?
CC#CCN1c2ccccc2[C@]23C[C@@H](C(=O)OC)N(S(=O)(=O)c4c(C)noc4C)C2=NC(C(=O)OC)=C(C(=O)OC)[C@H]13 | -15.0% | . | 7.6%[13.5 µM] | -11.7%[10 µM] | 4.3%[11.4 µM] | -17.4%[9.22 µM]
Oc1cccc(/C=N/Nc2nn3cnnc3c3ccccc23)c1 | . | -17.7%[9.22 µM] | . | -38.5%[10 µM] | -2.8% | .
CCN1CNC(=S)N(C(C)c2ccccc2)C1 (stereo not given) | 2.1% | -14.7% | 22.6% | 4.1%[10 µM] | 0.8% | -13.4%
COc1cccc(-n2nnc3c(=O)n(Cc4c(F)cccc4Cl)cnc32)c1 | 28.2µM* | 3.16µM* | ? | -9.5%[0.074 µM] | -4.4% | 4.5%
CCOC(=O)C1=C(O)c2ccccc2C(=O)/C1=C\c1ccc(C)cc1 | 14.1µM* | 14.6% | 7.94µM* | -5.7%[10 µM] | ? | ?
O=C(NC(Cc1ccccc1)c1nc2ccccc2[nH]1)c1ccc(Cl)c([N+](=O)[O-])c1 (stereo not given) | . | 7.94µM* | 0.9% | -10.3%[10 µM] | -18.2% | -7.6%
Cc1cc(C2=NNC(=NC3CC3)SC2)c(C)n1-c1c(C)n(C)n(-c2ccccc2)c1=O | -18.6% | ? | 25.1µM* | . | -8.9% | -4.0%
CC(=O)c1ccc(NC(=O)CCSCCC(=O)Nc2ccc(C(C)=O)cc2)cc1 | -10.2% | 1.1% | 39.8µM* | -10.0% | -4.6% | 27.5%
Cc1ccc(S(=O)(=O)NCCN=C(CN2CCOCC2)NS(=O)(=O)c2ccc(C)cc2)cc1 | 1.6% | 18.3% | 1.58µM* | -3.1%[10 µM] | -1.4% | -6.3%
Cc1cccc(C)c1NC(=O)COC(=O)Cc1ccsc1 | -0.4% | 20µM* | 11.1% | 32.7%[10 µM] | 6.5% | -0.7%
O=C(OCc1nnc(-c2ccccc2)o1)c1cc(S(=O)(=O)N2CCOCC2)c(Cl)cc1Cl | 7.94µM* | -17.0% | 3.7% | -6.0%[10 µM] | 0.4% | 3.8%
CCc1nnc(NC(=O)CSc2nc3cc(OC)c(OC)cc3cc2C)s1 | . | 35.9%[9.22 µM] | -2.0% | 1.7%[10 µM] | -4.7% | -9.5%[46 µM]
O=C1c2cccnc2C(=O)N1Cc1ccccc1 | -14.9% | -8.7% | 7.5% | 22.0%[10 µM] | 2.9% | 2.1%
CCOCCCNc1nc(C)nc2c1nnn2Cc1c(F)cccc1Cl | . | -5.8% | 8.91µM* | -32.6% | 3.9% | 4.3%[46 µM]
Cc1ccccc1NC(=S)NC(NC(=O)c1ccco1)C(Cl)(Cl)Cl (stereo not given) | -15.8% | -18.2% | 9.46µM* | -1.0%[10 µM] | -5.9% | ?
